Test results published in PubChem BioAssay AID952 (NMMLSC, 2007).
In all, about 190,000 compounds went through this assay and about 45 (0.02%) were called active. Cut-off read from the data, not from the text of the source: active = inhibition above about 40%. The list is a sample of the results.

What follows are compounds tested against Bcl-2-like protein 2 (Homo sapiens) (UniProt Q92843) (assay: Bcl-W/Bim complex disruptors – biochemical, multiplexed, bead-based flow cytometry, primary screen (AID 952;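 note: 0% = bound tracer without compound and 100% = peptide blocker; higher means less fluorescent Bim peptide bound to Bcl-W beads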)). Details: Bim peptide-Bcl-W binding, at 10 µM, active compounds read high.
Bcl-2-like protein 2 (Homo sapiens), sequence (Q92843 whole entry, looked up): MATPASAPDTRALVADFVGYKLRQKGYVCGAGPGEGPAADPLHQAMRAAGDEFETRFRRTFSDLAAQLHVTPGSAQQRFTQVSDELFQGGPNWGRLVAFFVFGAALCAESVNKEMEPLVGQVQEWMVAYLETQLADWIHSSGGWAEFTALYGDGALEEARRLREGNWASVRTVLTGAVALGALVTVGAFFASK

inhibition, inactive:
CCOC(=O)NC(=O)/C(C#N)=C\c1ccccc1 -2%, Cc1cc(C)cc(NC(=O)N2CCCCCCC2)c1 0%, Cc1[nH]c2ccccc2c1C(=O)COC(=O)c1c(-c2ccccc2)noc1C -1%, COc1cc(SC#N)ccc1N=Cc1c(C)[nH]n(-c2ccc(C)cc2)c1=O 6%, O=C(NCc1ccccc1)C1CCCN(c2nc3ccsc3c(=O)s2)C1 (stereo not drawn) -4%, CCN(CC)CC(=O)Nc1sc2c(c1C(=O)c1ccccc1C)CCC2 0%, O=C(Nc1nnc(-c2ccco2)o1)c1ccc(S(=O)(=O)N2CCOCC2)cc1 0%, Cc1nc(N2CCOCC2)sc1C(=O)NN 0%, CC1CCN(C(=S)c2cccc([N+](=O)[O-])c2)CC1 0%, N/C(=N\OC(=O)CCCC(=O)O)c1ncc(C(F)(F)F)cc1Cl -1%, Cc1ccc(SC(C)C(=O)NCc2ccc(F)cc2)cc1 (stereo not drawn) 0%, Cc1ccc(Nc2cc(C)nc3c(C)ccc([N+](=O)[O-])c23)cc1 0%, N#Cc1c(NC(=O)c2ccc(N3CCOCC3)c([N+](=O)[O-])c2)sc2c1CCCC2 -4%, Cc1cc(C)nc(-n2nc(C)cc2NC(=O)c2ccc(F)cc2F)n1 1%, CCc1nn(CCCN2CCN(c3cccc(Cl)c3)CC2)c(=O)n1CCOc1ccccc1 -5%, C/C(=N/N1CCN(Cc2cccc3ccccc23)CC1)c1cccnc1 0%, O=C1CC(c2cccc(Cl)c2)CC(O)=C1C=Nc1ccccc1 (stereo not drawn) -5%, Cc1cnc(C(=O)OCC(=O)N2CCc3ccccc32)cn1 0%, CC(=O)C1(C)N(O)C(C)(C)C(c2cccs2)=[N+]1[O-] (stereo not drawn) 0%, O=C(OCC(=O)c1cccs1)c1ccc([N+](=O)[O-])o1 0%, O=C(CCl)N(Cc1cccc([N+](=O)[O-])c1)c1cccc(Cl)c1 1%, c1ccc2c(c1)OCCOCCOCCO2 0%, CCOc1cccc2c1OC1(CCCCC1)N1N=C(c3cccnc3)CC21 (stereo not drawn) -4%, CCCC(=O)Nc1ccc(C(=O)N/N=C/c2ccc[nH]2)cc1 -5%, Cc1ccc(S(=O)(=O)N(C)C)cc1NC(=O)COC(=O)c1c(C)noc1C 0%, Cc1cc(/C=N/NC(=O)c2cccnc2)c(C)n1CC(C)C 1%, CC(=O)Nc1ccc(NC(=O)CSc2nnc(COc3ccccc3C)n2CC2CCCO2)cc1 (stereo not drawn) -2%, Cc1cc(C)n2nc(C(=O)N3CCN(Cc4ccc5c(c4)OCO5)CC3)nc2n1 -2%
